Sampled rows, rich in hits. Any-hit rate of the full collection: about 6.4%.
Gal4-VP16 FLuc: VP16 counterscreen qHTS for inhibitors of ROR gamma transcriptional activity | Drosophila S2 Gal4-VP16 UAS-luciferase, luminescence, 20 h | Potency, µM (doses to about 53.6 µM), most hits filed as inhibitors | 3.5% of 310,000 active;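 also: Gal4-VP16 expression switched on by copper sulfate through the metallothionein promoter; nearly all actives have a fitted effect of over 50% in size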
RORg inh: qHTS for inhibitors of ROR gamma transcriptional activity | AID 2551, 2010 | Nuclear receptor ROR-gamma (Mus musculus), P51450 | Potency, µM (top dose mostly 53.6 µM), most hits filed as inhibitors | Drosophila S2 Gal4-RORgamma UAS-luciferase reporter, 20 h | 5.4% of 310,000 active; also: nearly all actives have a fitted effect of over 60% in size
Target sequence (P51450 whole entry, looked up, the tested form may be a part): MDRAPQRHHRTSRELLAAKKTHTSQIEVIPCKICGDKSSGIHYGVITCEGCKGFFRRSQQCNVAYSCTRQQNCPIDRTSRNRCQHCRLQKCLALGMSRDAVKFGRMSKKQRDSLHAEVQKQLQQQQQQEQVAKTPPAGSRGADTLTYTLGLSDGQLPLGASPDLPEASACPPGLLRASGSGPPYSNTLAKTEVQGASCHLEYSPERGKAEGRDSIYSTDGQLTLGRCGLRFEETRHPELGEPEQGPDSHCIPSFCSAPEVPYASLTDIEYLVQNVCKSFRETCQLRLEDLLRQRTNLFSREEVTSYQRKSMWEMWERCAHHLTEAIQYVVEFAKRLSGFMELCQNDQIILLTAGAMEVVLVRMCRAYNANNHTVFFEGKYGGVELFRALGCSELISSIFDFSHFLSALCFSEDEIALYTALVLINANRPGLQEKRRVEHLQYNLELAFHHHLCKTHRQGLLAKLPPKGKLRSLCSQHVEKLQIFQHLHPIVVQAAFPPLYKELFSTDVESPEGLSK
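Read-out: Photinus luciferase luminescence; inhibitors lower reporter signal. Insect Schneider cells with Gal4-ROR gamma fusion under metallothionein promoter, UAS reporter; 700 uM final copper sulfate induction, 20 hr, ambient temperature.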
Luc counter: Counterscreen for Luciferase (Kinase-Glo TM) Inhibition; Luciferin 4-monooxygenase (Photuris pensylvanica), Q27757; Potency, µM (titrated, usually from 38.3 µM), actives largely listed as inhibitors; 0.28% of 200,000 active; Kinase-Glo luciferase, ATP luminescence, 8 min; AID 1379, 2008; also: nearly all actives have a fitted effect of over 60% in size
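Compound is pinned into ATP-containing buffer (10 uM ATP, imidazole pH 7.2, 7 mM MgCl2). Kinase-Glo luciferase reagent is then added. Light output is recorded following an 8-min room-temperature incubation.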
A number is an active result; n = inactive; u = inconclusive; x = not tested or not shown; [ ] = dose if it differs, or a comment. Calls follow the shape of the dose curve; as a rule, active = well fitted curve in the direction sought with a large enough effect; inconclusive = small, poorly fitted or top-dose-only effect, or another doubt; inactive = no such curve, though single readings can be large; an effect the other way counts as inactive or inconclusive.

SMILES	Gal4-VP16 FLuc	RORg inh	Luc counter
CCOC(=O)C1(CCOC)CCN(C(=O)Cc2ccc3ccccc3c2)CC1	n	n	x
CCN(CC)C(=O)c1[nH]cnc1C(=O)NCC(=O)OCc1ccccc1	n	n	x
O=C(Nc1cccc(S(=O)(=O)Nc2ccc(Cl)cc2)c1)c1ccc(Cl)nc1	3.16µM	u	x
CN(C)CCCN(C(=O)CCc1ccccc1)c1nc2c(F)cccc2s1	n	n	n
c1ccc(Nc2ncnc3ccc(-c4cccnc4)cc23)cc1	n	n	n
O=C1NC(=O)C(c2ccc(F)cc2)N1 (centres undefined)	n	n	x
COc1ccc(-n2c(Cc3cccn3C)nnc2SCC(=O)Nc2ccc(C)c(Cl)c2)cc1	11µM	u	n
CCOC(=O)Nc1nc(-c2ccc(Cl)cc2Cl)cs1	n	n	n
CC(C)CCN1CCN(Cc2ccc(C#CCCO)cc2)CC1CCO (centres undefined)	n	n	x
COc1ccc2oc(C(=O)Nc3nc4ccccc4[nH]3)c(C)c2c1	2.8µM	u	x
Cc1cc(C)nc(-n2nc(C)cc2NC(=O)c2cccc(S(=O)(=O)N3CCCCC3)c2)n1	n	u	n
O=C(CSc1nnc(SCc2cccc3ccccc23)s1)N/N=C/c1c[nH]c2ccccc12	n	n	n
CC1CCC(n2c(=S)[nH]c3ccccc3c2=O)CC1 (centres undefined)	1µM	0.2µM	n
CCCc1cc(=O)n2[nH]c(SCc3ccc(Cl)cc3)nc2n1	n	n	x
S=C(NCc1ccc2[nH]c3c(c2c1)CCCC3)Nc1ccccc1Cl	8.9µM	3.2µM	n
Cc1cccc(N/C=C/C(=O)c2cccs2)c1C	u	10µM	u
N/C(=N\c1nc2ccccc2o1)NC(=O)/C=C/c1ccccc1	n	n	x
Fc1ccc(F)c(NC(=S)NCCc2ccccc2)c1	u	4.5µM	n
Cc1cc(-c2n[nH]c(=S)n2/N=C/c2c[nH]c3ccccc23)n[nH]1	n	n	x
COc1ccc(NC2CCCN(C(=O)CCC(=O)c3ccc(F)cc3)C2)cc1 (centres undefined)	u	n	x
S=c1nc(NCCc2ccccc2Cl)c2ccccc2[nH]1	6.31µM	1.58µM	x
Cc1nc2cc(C(=O)OCC(=O)NC(C)C(C)C)ccc2n1-c1ccccc1 (centres undefined)	28µM	n	n
CN(C)c1ccccc1C(=O)N1CCC(n2nccc2NC(=O)C2CC2)CC1	n	n	x
C(=N\NC1=Nc2cccc3cccc1c23)/c1ccccc1	u	2.2µM	n
Cc1cc(C)cc(N(CC(=O)Nc2ccc(-c3nc4ccc(C)cc4s3)cc2)S(C)(=O)=O)c1	n	n	n
SMILES	Gal4-VP16 FLuc	RORg inh	Luc counter
Cc1cccc(NC(=S)NNc2cccc(Cl)c2)c1	u	2µM	x
COc1ccc(-c2csc3nc(C)nc(N4CCCCC4)c23)cc1OC	n	10µM	n
Cc1cccc2c1cnn2C(=O)CCC(=O)NCc1ccc(F)cc1	n	n	x
CCOc1ccc(N(CC(=O)N2CCCC2)S(=O)(=O)c2ccc(F)cc2)cc1	n	n	x
Cc1cc(NC(=O)CSc2nc3ccccc3[nH]2)n(-c2ccccc2)n1	n	n	x
COc1ccc(C2CC(c3ccc(OC)cc3)n3nc(NC(=O)c4ccco4)nc3N2)cc1 (centres undefined)	16µM	6.3µM	n
O=C(CCN1C(=O)S/C(=C\c2ccccc2)C1=O)NCCCn1ccnc1	n	n	x
Cc1ccc(C(=O)NC2CCCc3ccccc32)cc1[N+](=O)[O-] (centres undefined)	n	n	x
CC1CCCCC1NC(=O)C1CCC(CNS(=O)(=O)c2cccc3cccnc23)CC1 (centres undefined)	n	n	x
CCCn1nnc(NC(=O)c2ccccc2Br)n1	n	n	n
NC(=O)CC(NC(=O)c1cccc(Br)c1)c1ccc(N2CCN(c3ccccn3)CC2)c([N+](=O)[O-])c1 (centres undefined)	n	n	x
CCN(CC)S(=O)(=O)c1ccc(-c2nnc(SCC(=O)Nc3nc(C)cs3)o2)cc1	n	u	n
O=C(NC(=S)NNC(=O)c1ccccc1O)c1ccc(F)cc1	u	n[1.91 µM]	x
CN(C)c1ncc2nc(-c3cccs3)c(=O)n(C3CC3)c2n1	n	n	n
COC(=O)CC1c2ccccc2S(=O)(=O)N1Cc1ccccc1 (centres undefined)	n	n	x
CC(CCc1ccccc1)NC(=O)N1CCOCC1 (centres undefined)	n	n	n
CCN(CC)COC(=S)S	x	x	n[7.66 µM]
C/C=C(\C)CN1CCCC(CO)(Cc2ccccc2)C1 (centres undefined)	n	n	n
CCOC(=O)c1c(C)[nH]c(C(=O)CSc2nnc(-c3ccncc3)n2CC)c1C	n	n	n
CCCCC(=O)NC(c1ccccc1Cl)c1ccc2cccnc2c1O (centres undefined)	3.55µM	5.01µM	x
COc1ccc(CCC(=O)OCC(=O)c2cccc(OC)c2)cc1	n	n	n
CCCn1nnnc1NC(=O)COc1ccc(Br)cc1	7.1µM	2.5µM	n
CN(C)c1ccc(/C=C2/SC(=O)N(CCN=C3NS(=O)(=O)c4ccccc43)C2=O)cc1	n	n	x
CCOc1ccc(-c2cc(C(=O)OC)[nH]n2)cc1	n	n	n
C[C@@H](Oc1ccc(Oc2cnc3ccc(Cl)cc3n2)cc1)C(=O)O	x	x	n
SMILES	Gal4-VP16 FLuc	RORg inh	Luc counter
COc1cc(/C=N/NC(=S)Nc2cccc(C(=O)O)c2)cc(OC)c1OC	u	u	n
Cc1ccccc1OCCCCn1cnc2ccccc21	10µM	n	n
O=C(O)CCCn1cc(NC(=O)c2c(F)cccc2F)cn1	n	n	n
S=C(Nc1ccccc1Cl)N(Cc1ccccc1)Cc1ccccn1	n[10 µM]	n	n
O=C(N/N=C/c1ccc2c(c1)OCO2)c1ccccn1	u	u	10µM
Cc1ccc(NNC(=O)C(O)(c2cccc(C(F)(F)F)c2)c2cccc(C(F)(F)F)c2)cc1	u	u	n
CCc1ccc(/C=N/NC(=O)c2cc(-c3ccccc3OC)nc3ccccc23)s1	4.5µM	4µM	n
COC(=O)c1cc(Br)ccc1NC(=O)CCNC(=O)c1ccco1	n	n	x
CC1(C)Cc2c(cnn2-c2cccc(F)c2)C(NC(=O)CN2CCCC2=O)C1 (centres undefined)	n	n	x
Cc1ccc(-n2c(O)c(/C=N/NC(=O)C3COc4ccccc4O3)c3ccccc3c2=O)cc1 (centres undefined)	3.2µM	4µM	n
CC(=O)n1c(COS(C)(=O)=O)nc2ccccc21	x	x	n[7.66 µM]
COc1ccc(CCNC(=O)c2ccc3c(c2)OCCO3)cc1	n	n	n
COc1ccc2c(c1)-c1nc(NC(=O)c3cccs3)sc1CC2	u	8.91µM	n
CC(C)(C)OC(=O)NS(=O)(=O)Nc1ccccc1Br	n	n	x
Cc1cccc(NC(=S)NNC(=O)c2nn(C)cc2Cl)c1	n	u	n
COC(=O)c1ccc(N2CN=C(c3ccc(C)cc3)NC2=S)cc1	n	n	n
COC(=O)[C@H](COC(C)(C)C)NC(=O)O[C@H]1C(=O)c2ccc(OC)cc2O[C@@H]1c1ccc2c(c1)OCO2	n	n	n
CC1Cc2ccccc2N1c1ncnc(N)c1[N+](=O)[O-] (centres undefined)	u	4.47µM	n
CC(C(=O)NCCC1=CCCCC1)c1ccc([N+](=O)[O-])cc1 (centres undefined)	n[10 µM]	n	n
Nc1ccc(-c2cnc(-c3ccc(N)cc3)nc2)cc1	n	n[10 µM]	n
C/C(=N\NC(=O)c1nnn(-c2nonc2N)c1C(C)C)c1ccc2ccccc2c1	n	u	x

High-throughput results from PubChem.
